Source: PubChem BioAssay
EWS-Fli inh = EWS/Fli-driven NR0B1 reporter inhibitors, primary screen, A673 cells, NR0B1 luciferase, luminescence, MLPCN library; viability-normalised; inhibition, % at 12.6 µM; actives 0.67% (n = 350,000); AID 651661, 2012;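 active means mean inhibition of at least 50% after viability correction, with every replicate also passing that limit; inconclusive means mean reaches 50% but only one of two replicates passes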;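 further: firefly luciferase signal divided by Alamar Blue viability fluorescence both relative to DMSO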
Shn3 inh set2 = reduction of Shn3 3'UTR firefly luciferase signal, primary screen, Schnurri-3 inhibitor project, cell-based, Clone20 osteoblasts, set 2 | Clone20 osteoblast Shn3 3'UTR firefly luciferase, 24 h | inhibition, % at 12.5 µM | AID 588674, 2011 | actives 0.52% (n = 360,000);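 active means mean inhibition of at least 75% with every replicate also reaching 75%; inconclusive means mean inhibition at least 75% but some replicate below; inactive means mean inhibition below 75%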
LGR2 inh = inhibitors of bursicon-induced LGR2 CRE-luciferase signal, primary screen, cell-based, HEK293, CRE-luciferase reporter, bursicon stimulation; bursicon-stimulated, 4 h; inhibition, % at 9.99 µM; actives 0.35% (n = 380,000); AID 720647, 2013;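 active means drop in luminescence signal, shown as inhibition above about 50% in the replicate tests, limit read from the data, passing the limit was not always enough; inconclusive means probably only some replicates passing the limit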;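 further: agonist challenge used bursicon conditioned medium at about half maximal strength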
CF NFkB inh = inhibitors of PAF-induced NF-kB signaling, primary screen, cell-based, GFP fluorescence, uHTS. KKLEB NF-kB-GFP reporter, GFP fluorescence overnight. AID 588850, 2011. inhibition, % at 5 µM. actives 0.86% (n = 360,000);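 active means at least 50% inhibition at 5 µM, scaled per plate between neutral and stimulator controls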;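 further: PAF is a Pseudomonas aeruginosa culture filtrate used as stimulus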
PAX8 reporter = inhibitors of PAX8-driven TPO luciferase reporter, primary screen, RMG-I cells, single concentration | SteadyGlo, 24 h | inhibition, % at 12.6 µM | actives 1.2% (n = 360,000);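 active means mean replicate inhibition at least 60% with every replicate also reaching 60%; inconclusive means only one of the two criteria is met; inactive means mean below 60% and not all replicates reaching 60%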;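 further: luciferase light reporting Pax8 driven TPO promoter activity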
KKLEB cytotox = cytotoxicity in KKLEB CF airway cells, primary screen, cytotoxicity control for CF NF-kB inhibitor project, cell-based, uHTS, fluorescence assay plates; KKLEB CF airway cells viability, ATPlite luminescence, overnight; active compounds read low; cells stimulated with P. aeruginosa culture filtrate; activity change (cytotoxicity), % at 5 µM; actives 0.36% (n = 360,000);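 active means corrected activity change at or below -50% at 5 µM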
Hits are given with their value; – = inactive; ? = inconclusive; · = no result given. Only some compounds are listed: those with a hit (about 2% of all), similar ones and a draw of the others.

SMILES	EWS-Fli inh	Shn3 inh set2	LGR2 inh	CF NFkB inh	PAX8 reporter	KKLEB cytotox
Cc1cccc(N2CCN(Cc3cn(C)nc3-c3ccccc3F)CC2)n1	59	–	–	–	–	–
Cc1noc(C)c1NC(=O)Nc1ccc2c(c1)C(=O)N([C@@H](C)CO)C[C@H](C)[C@H](CN(C)Cc1ccccc1)OCCCC[C@@H](C)O2	–	·	–	·	–	·
C[C@H](O)C(=O)C1=Nc2c(nc(N)[nH]c2=O)NC1	–	–	–	–	–	-95
C[C@@H]1CN([C@@H](C)CO)C(=O)c2cc(NC(=O)Nc3cccc4ccccc34)ccc2O[C@@H](C)CCCCO[C@H]1CN(C)Cc1ccc2c(c1)OCO2	76.7	·	–	·	–	·
CC(=O)[C@@]1(O)CCC2C3C=CC4=CC(=O)CC[C@]4(C)C3CC[C@@]21C (stereo partly specified)	–	–	–	–	–	–
COc1cc(SC)ccc1C(=O)Nc1nc2ccccc2[nH]1	94	96	105	–	114	-96
COc1ccc(OC)c(-c2cc(-c3cccnc3)nc(N)c2C#N)c1	56	–	–	–	–	–
COCC(=O)N1C[C@H]2[C@@H](c3ccccc31)[C@@H](CO)N2C(=O)c1ccncc1	–	·	–	·	–	·
O=C(Nc1cc(C(F)(F)F)cc(C(F)(F)F)c1)Nc1cnn(-c2ccc([N+](=O)[O-])cc2)c1C(F)(F)F	–	–	–	77	–	-69
COc1ccc2c(c1)c(C(=O)O)c(C)n2-c1ccccc1	–	–	–	–	–	–
C[C@@H]1CN([C@@H](C)CO)C(=O)c2cccc(NC(=O)c3nc4ccccc4s3)c2O[C@H]1CN(C)Cc1ccc(C(=O)Nc2ccccc2N)cc1	–	·	–	·	·	·
CCCNC(=O)N1CC2(CCN(CC3CCCCC3)CC2)c2c([nH]c3cc(OC)ccc23)[C@H]1CO	–	·	–	·	·	·
CCOc1ccc(C(=O)OCC(=O)NCc2ccco2)cc1OCC	·	–	·	–	·	–
Cc1cc(C)c(C(CC(=O)c2cccs2)C(C#N)C#N)c(C)c1 (stereo unspecified)	–	–	·	61	–	-54
Cc1cc(C)c(C(N)=O)c(SCC(=O)c2cc(C)c(C)cc2C)n1	·	–	–	–	–	–
C[C@H](CO)N1C[C@H](C)[C@H](CN(C)Cc2cccc(C(=O)O)c2)Oc2ncc(C#CCN(C)C)cc2C1=O	–	·	–	·	·	·
N#CC(C#N)=C1C=CC=CN1/C(=C\c1ccccc1Cl)C(=O)c1ccccc1	·	87	–	81	–	-58
C[C@H]1CN([C@@H](C)CO)C(=O)c2cc(NC(=O)C3CCCCC3)ccc2O[C@@H]1CN(C)S(=O)(=O)c1ccc(F)cc1	–	·	–	·	·	·
CC(C)NC(=O)Nc1ccc2c(c1)C(=O)N([C@@H](C)CO)C[C@H](C)[C@@H](CN(C)Cc1ccc3c(c1)OCO3)O2	–	·	–	·	–	·
O=C(N/N=C/c1ccco1)C1CC1c1ccccc1 (stereo unspecified)	·	–	–	–	–	–
COc1ccc(/C=N/Nc2nc(Nc3ccccc3)nc(N3CCCC3)n2)cc1[N+](=O)[O-]	–	–	–	–	–	–
COc1cccc(NC(=O)C[C@@H]2CC[C@H]3[C@H](COc4ccc(NC(=O)C5CCC5)cc4C(=O)N3C)O2)c1	–	·	–	·	–	·
O=C(Nc1nc(-c2ccccc2)cs1)c1ccc2c(c1)S(=O)(=O)c1ccccc1C2=O	–	–	–	–	–	-57
COc1ccc(C(=O)/C=C/C(=O)N(CC(=O)NCCC(C)C)Cc2cccs2)c(O)c1	–	97.5	–	–	–	–
COC1=C(OC)C(=O)C(Sc2ccc3ccccc3c2)=CC1=O	–	87	–	–	–	–
SMILES	EWS-Fli inh	Shn3 inh set2	LGR2 inh	CF NFkB inh	PAX8 reporter	KKLEB cytotox
CC(=NNC(=S)N1CCCC1)c1ccccn1	–	–	–	–	–	–
Cn1cc(/C=N/n2cnc3scc(-c4ccc(Cl)cc4)c3c2=O)c2ccccc21	·	–	·	–	65	–
CC(=O)C1=C(C)NC(SCC(N)=O)=C(C#N)C1CC(C)C (stereo unspecified)	–	–	–	–	–	–
CCN(C(=O)c1ccc(C(C)(C)C)cc1)c1nnc(Cn2nnc3ccccc32)s1	·	93	·	–	·	–
O=S(=O)(Nc1cc(Sc2cccc3cccnc23)c(O)c2ccccc12)c1ccc(F)cc1	–	·	·	·	102	·
C/C(=N\OC(=O)Nc1ccc(Cl)cc1)c1ccc(F)c(F)c1	–	–	–	–	–	–
